KDM5B inhibitor – Primary screen for KDM5B Histone Demethylases FDH-coupled qHTS | KDM5B demethylase, FDH-coupled NADH fluorescence (FDH is formaldehyde dehydrogenase) | Potency, µM (top dose mostly 57.7 µM), actives largely listed as inhibitors | hit rate 2.6% among 220,000; active = well fitted inhibition curve with a large enough effect; note: nearly all actives have a fitted effect of over 70% in size
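qHTS format, multiple compound concentrations. Buffer 50 mM HEPES pH 7.5/0.01% Tween-20; 200 nM KDM5BΔAP final; 10 min compound preincubation; substrate-mix levels 12.5 µM peptide, 25 µM α-KG, 0.25 mM NAD⁺; 30 min RT; ΔRFU.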
Large screens that a line does not name were inactive. Only a selection was taken, and hits are over-represented in it overall.

O=C(NCCCn1ccnc1)c1cccc(Br)c1	none
COc1ccc(/C(Cl)=C(/C=N/O)c2ccc(OC)cc2)cc1	none
O=C(COc1ccc(F)c(Cl)c1)N[C@H]1C[C@@H]2OCC[C@H]12	none
Cc1cccc(C(=O)N2CCCC3(C2)NC(=O)N(Cc2ccccc2)C3=O)c1 (stereo not drawn)	none
COCCNC(=O)N[C@@H]1CN(Cc2ccccc2)C[C@H]1CN(C)C	none
Cc1ccc(S(=O)(=O)NCC2CCC(C(=O)NCC(=O)NCc3ccco3)CC2)cc1 (stereo not drawn)	none
Cc1nn(C)c(C)c1CCC(=O)N1CCC(Cc2noc(-c3ccc(F)cc3)n2)C1 (stereo not drawn)	none
Cc1ccnc(SCc2nc3cc(NS(=O)(=O)c4ccc(Cl)cc4)ccc3n2C)n1	none
CN(Cc1ccco1)C(=O)c1ccc(-c2ccc(N3CCCCCC3)nc2)cc1	KDM5B inhibitor 28µM
Cc1cn2nc(C(=O)NCCC3=CCCCC3)cc2c(N2CCCC2)n1	KDM5B inhibitor 10µM
COc1ccc(C(=O)N2CCN(c3nnc4c(Cl)cccn34)CC2)cc1	none
COc1cc(NC(=O)COc2ccc(-c3nnc4n3CCCC4)cc2)cc(OC)c1OC	none
O=c1c2c(n(Cc3ccccc3)n1-c1ccccc1)CN(Cc1cccnc1)CC2	KDM5B inhibitor 32µM
Cc1cccc(NC(=O)N2CCC(CCNS(=O)(=O)c3ccc(C(C)(C)C)cc3)CC2)c1	none
CN(C)C(CNC(=S)NCCc1ccccc1)c1cccs1 (stereo not drawn)	none
CCNC(=O)NC(=O)CSc1ccc2ccccc2n1	none
COc1ccc(CNC(=O)N[C@@H]2CN(c3ncccn3)C[C@H]2CN(C)C)cc1	KDM5B inhibitor 28.2µM
O=[S+]1([O-])NC2(CCN(CC3CCOCC3)CC2)COc2ccccc21	KDM5B inhibitor 79.4µM
CC(=O)N1CCc2nc(-c3ccccc3)nc(-c3ccc(Cl)cc3)c2C1	none
CN(C(=O)c1csc(Cc2ccccc2)n1)C1CCCN(CCc2ccccc2)C1 (stereo not drawn)	none
Cc1ccccc1C(=O)N1CC2(Cc3ccccc3N([S+](C)(=O)[O-])C2)C1	KDM5B inhibitor 25µM
COc1ncccc1-c1nc(-c2c(C)noc2C)cc2c1cc(C)n2CCN(C)C	none
COC(=O)c1ccc(COc2ccccc2/C=C2\CCc3cc(OC)ccc3C2=O)cc1	none
Cc1ccc(-n2ncc3c2ncn2nc(-c4cccs4)nc32)c(C)c1	none
O=C(NCc1ccco1)N1CCc2c(nc(-c3ccc(F)cc3)[nH]c2=O)C1	none
CCN(Cc1cccs1)Cc1cc(=O)oc2cc(C)c(C)cc12	none
Cc1noc(C)c1-c1cnc(Nc2ccc(Cl)cn2)c2c1CCO2	KDM5B inhibitor 28µM
Cc1cc(OCC(=O)NC2CCc3ccccc32)ccc1C(C)C (stereo not drawn)	none
COc1ccc(NC(=O)COc2cccc3c2CCN(Cc2cccnc2)C3=O)c(OC)c1	none
COc1cc(F)ccc1-c1nc(-c2c(C)noc2C)cc2[nH]c(C)cc12	KDM5B inhibitor 35.5µM
CN(C)c1ccc(CN2CCCC3(CC(Cc4ccccc4)=NO3)C2)cc1 (stereo not drawn)	none
COc1ccc2nc(NC(=O)c3cc(-c4ccc(C)c(C)c4)on3)sc2c1	none
Cc1nc2cc(NC(=O)c3nn(Cc4ccccc4)c(=O)c4ccccc34)ccc2o1	none
N#CC1CCN(C(=O)C2CN(c3cccc(Cl)c3)C(=O)N2)CC1 (stereo not drawn)	none
O=C(c1cc(=O)c2ccccc2o1)N(Cc1cccc(Cl)c1)c1ccccn1	none
COc1ccccc1Nc1ncc2c(n1)CN(C(=O)c1cccc(O)c1)CCN2	none

Screens as filed in PubChem.
